# Measurements: PubChem BioAssay
# Activity calls are given as the source filed them.
# Assays:
# [1] = binders of probe aFSTL3 on microarray, primary screen, stem cell growth factor project, biochemical, small-molecule microarray, fluorescence 635/667 (AID 1064); conditions: higher = more signal;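 note: measures binding of the biotinylated anti-FSTL3 antibody to printed compounds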
# [2] = binders from COS7 lysate, DM2A8 probe, primary screen, torsin A project, cell lysate, small-molecule microarray, fluorescence 635/667 (AID 1065); conditions: higher = more signal, COS7 lysate expressing mutant human TOR1A
# [3] = binders of probe aFGF2 on microarray, primary screen, stem cell growth factor project, biochemical, small-molecule microarray, fluorescence 635/667 (AID 1067); conditions: higher = more signal;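 note: measures binding of biotinylated aFGF2 protein to printed compounds on slides; z-score merges feature fluorescence and signal-to-noise across triplicate slides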
# [4] = binders of probe aFGF10 on microarray, primary screen, stem cell growth factor project, biochemical, small-molecule microarray, fluorescence 635/667 (AID 1071); conditions: higher = more signal;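 note: score merges 667 nm spot intensity and signal to noise from triplicate slides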
# [5] = molecular target: Neurogenic locus notch homolog protein 2 (Homo sapiens) (UniProt Q04721); test: Notch2 binders on small-molecule microarrays, primary screen, biochemical, small-molecule microarray, 635 nm fluorescence, stem cell growth factors (AID 1073); conditions: Notch2 binding, higher = more signal
# [6] = molecular target: Pro-neuregulin-1, membrane-bound isoform (Homo sapiens) (UniProt Q02297); test: NRG1 binders on small-molecule microarrays, primary screen, psychiatric disease protein project, biochemical, small-molecule microarray, fluorescence 635/667 (AID 1075); conditions: NRG1 binding, 635 nm fluorescence, higher = more signal;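 note: score combines 667 nm spot fluorescence with signal to noise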
# [7] = test system: Neuregulin-1 EGF-like domain; test: binders of neuregulin-1 EGF-like domain, primary screen, biochemical, small-molecule microarray, 635 nm fluorescence (AID 1081); conditions: small-molecule microarray binding, higher = more signal;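 note: binding of the protein to compounds printed on small-molecule microarray slides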
# [8] = FRG1 promoter luciferase signal modulators, primary screen, FRG1 inhibition for FSHD, cell-based, C2C12 myotubes, firefly/Renilla luciferase, luminescence (AID 1084); conditions: higher = more signal, called active from +8 up or from −8 down
# [9] = binders of probe aFST on microarray, primary screen, stem cell growth factor project, biochemical, small-molecule microarray, fluorescence 635/667 (AID 1086); conditions: higher = more signal;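 note: score merges 667 nm fluorescence with signal-to-noise of each printed compound spot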
# [10] = binders of probe aHhip on microarray, primary screen, stem cell growth factor project, biochemical, small-molecule microarray, fluorescence 635/667 (AID 1087); conditions: higher = more signal;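 note: score merges spot fluorescence at 667nm with spot signal to noise ratio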
# Chain of Pro-neuregulin-1, membrane-bound isoform (Homo sapiens) (Q02297 whole entry, looked up, the tested form may be a part, canonical isoform): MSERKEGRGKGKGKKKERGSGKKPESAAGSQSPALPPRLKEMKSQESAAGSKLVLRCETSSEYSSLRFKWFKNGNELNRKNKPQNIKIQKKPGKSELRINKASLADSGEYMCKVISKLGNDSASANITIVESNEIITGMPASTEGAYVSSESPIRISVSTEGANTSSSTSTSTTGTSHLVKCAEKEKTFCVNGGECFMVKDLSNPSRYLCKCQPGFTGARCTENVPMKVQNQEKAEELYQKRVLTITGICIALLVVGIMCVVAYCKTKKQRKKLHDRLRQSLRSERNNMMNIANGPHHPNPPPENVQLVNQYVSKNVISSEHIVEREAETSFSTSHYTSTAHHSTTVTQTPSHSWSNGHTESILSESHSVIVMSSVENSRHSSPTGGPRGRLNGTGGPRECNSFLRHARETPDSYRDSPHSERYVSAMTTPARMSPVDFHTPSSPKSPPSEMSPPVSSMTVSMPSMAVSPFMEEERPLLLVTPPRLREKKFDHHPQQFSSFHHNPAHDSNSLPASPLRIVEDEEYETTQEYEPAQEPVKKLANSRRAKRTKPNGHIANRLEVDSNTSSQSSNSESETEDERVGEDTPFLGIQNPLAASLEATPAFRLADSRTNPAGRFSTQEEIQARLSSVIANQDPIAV
# Chain of Neurogenic locus notch homolog protein 2 (Homo sapiens) (Q04721 whole entry, looked up, canonical isoform): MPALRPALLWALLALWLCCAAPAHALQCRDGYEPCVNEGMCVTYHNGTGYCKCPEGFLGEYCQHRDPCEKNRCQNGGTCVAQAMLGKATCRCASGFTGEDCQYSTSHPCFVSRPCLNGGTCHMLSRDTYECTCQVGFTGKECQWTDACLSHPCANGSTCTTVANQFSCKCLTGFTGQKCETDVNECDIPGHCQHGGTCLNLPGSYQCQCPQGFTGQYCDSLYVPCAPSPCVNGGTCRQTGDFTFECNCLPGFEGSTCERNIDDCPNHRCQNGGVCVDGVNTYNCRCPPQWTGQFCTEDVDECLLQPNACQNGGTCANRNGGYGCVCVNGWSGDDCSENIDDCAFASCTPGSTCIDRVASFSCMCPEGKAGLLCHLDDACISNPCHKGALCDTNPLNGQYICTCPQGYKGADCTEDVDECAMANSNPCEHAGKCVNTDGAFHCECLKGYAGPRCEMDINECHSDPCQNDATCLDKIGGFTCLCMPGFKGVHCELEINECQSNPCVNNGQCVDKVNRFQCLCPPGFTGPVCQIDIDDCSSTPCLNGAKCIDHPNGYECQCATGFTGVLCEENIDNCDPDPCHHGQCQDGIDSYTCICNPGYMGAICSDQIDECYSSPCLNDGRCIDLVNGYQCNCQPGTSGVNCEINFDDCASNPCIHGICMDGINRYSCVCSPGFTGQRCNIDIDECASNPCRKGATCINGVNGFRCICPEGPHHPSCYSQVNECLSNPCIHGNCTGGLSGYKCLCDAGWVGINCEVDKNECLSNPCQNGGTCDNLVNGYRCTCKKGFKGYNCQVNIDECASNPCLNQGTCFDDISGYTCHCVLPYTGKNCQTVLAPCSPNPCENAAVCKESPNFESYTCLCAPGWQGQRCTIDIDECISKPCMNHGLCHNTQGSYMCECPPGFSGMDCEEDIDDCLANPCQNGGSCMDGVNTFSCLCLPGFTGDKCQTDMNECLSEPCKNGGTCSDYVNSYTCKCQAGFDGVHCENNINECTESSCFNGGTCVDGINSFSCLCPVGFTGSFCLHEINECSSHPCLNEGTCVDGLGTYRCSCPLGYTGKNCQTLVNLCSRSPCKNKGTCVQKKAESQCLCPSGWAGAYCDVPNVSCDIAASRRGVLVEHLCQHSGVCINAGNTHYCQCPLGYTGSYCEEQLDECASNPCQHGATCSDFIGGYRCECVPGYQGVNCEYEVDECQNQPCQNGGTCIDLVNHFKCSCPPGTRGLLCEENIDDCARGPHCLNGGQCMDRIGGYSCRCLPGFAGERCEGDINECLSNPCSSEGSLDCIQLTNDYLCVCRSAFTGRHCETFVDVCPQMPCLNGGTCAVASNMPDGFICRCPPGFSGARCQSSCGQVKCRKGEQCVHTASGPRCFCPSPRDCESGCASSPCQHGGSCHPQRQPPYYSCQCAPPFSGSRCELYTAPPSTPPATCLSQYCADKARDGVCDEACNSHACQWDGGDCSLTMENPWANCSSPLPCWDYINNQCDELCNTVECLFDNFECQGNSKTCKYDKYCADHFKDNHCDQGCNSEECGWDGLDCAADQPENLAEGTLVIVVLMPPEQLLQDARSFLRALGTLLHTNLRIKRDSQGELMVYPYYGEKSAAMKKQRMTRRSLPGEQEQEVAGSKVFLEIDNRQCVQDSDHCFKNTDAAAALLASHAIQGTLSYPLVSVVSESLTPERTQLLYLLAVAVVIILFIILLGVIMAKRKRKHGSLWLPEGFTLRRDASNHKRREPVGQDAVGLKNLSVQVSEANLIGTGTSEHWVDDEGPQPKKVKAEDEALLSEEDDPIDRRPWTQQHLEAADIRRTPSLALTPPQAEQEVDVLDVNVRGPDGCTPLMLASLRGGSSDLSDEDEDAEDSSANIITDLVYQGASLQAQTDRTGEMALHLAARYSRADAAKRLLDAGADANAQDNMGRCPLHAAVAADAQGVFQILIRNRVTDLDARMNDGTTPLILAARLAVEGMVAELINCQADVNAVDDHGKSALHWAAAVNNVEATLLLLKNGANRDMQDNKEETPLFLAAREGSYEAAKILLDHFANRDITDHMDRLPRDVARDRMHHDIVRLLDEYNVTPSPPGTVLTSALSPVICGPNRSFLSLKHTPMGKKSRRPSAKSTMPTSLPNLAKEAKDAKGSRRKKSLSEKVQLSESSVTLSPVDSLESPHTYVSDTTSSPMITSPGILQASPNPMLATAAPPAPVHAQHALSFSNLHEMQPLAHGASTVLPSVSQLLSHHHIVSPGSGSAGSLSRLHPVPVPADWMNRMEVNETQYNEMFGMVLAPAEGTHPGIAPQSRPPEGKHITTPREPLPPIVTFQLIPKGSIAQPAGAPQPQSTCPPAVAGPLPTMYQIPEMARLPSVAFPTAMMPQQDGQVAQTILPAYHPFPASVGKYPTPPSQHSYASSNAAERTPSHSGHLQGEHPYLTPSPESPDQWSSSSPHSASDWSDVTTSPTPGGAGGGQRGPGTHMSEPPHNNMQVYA
SMILES,composite z-score [1],composite z-score [2],composite z-score [3],composite z-score [4],composite z-score [5],composite z-score [6],composite z-score [7],z-score [8],composite z-score [9],composite z-score [10]
COc1ccc(CCNC(=O)[C@@]2(C)c3ccccc3C(=O)N(Cc3cc(F)cc(C(F)(F)F)c3)[C@H]2c2ccc(CO)cc2)cc1,0.498,-0.518,0.0046,-0.23,0.146,0.499,0.969,-3.42 (inactive),-0.247,0.156
O=C1OCC=C[C@H]2OC34C=CCN(CCN5CCOCC5)C(=O)[C@H]3N(CCCO)C(=O)[C@@H]4[C@@H]12 (stereo not given in full),-0.206,-0.426,-0.139,-0.02,-0.146,-0.125,0.59,1.78 (inactive),-0.382,-0.0003
COCCOC(=O)N1C(=O)[C@@]2(c3cc(C#Cc4ccc(OC)cc4)ccc31)[C@H](c1ccc(O)cc1)N1[C@H](c3ccccc3)[C@H](c3ccccc3)OC(=O)[C@H]1[C@@H]2C(=O)NC[C@H](O)c1ccccc1,-0.273,0.101,-0.155,0.63,1.29,1.53,1.34,0.1 (inactive),0.536,0.192
O=C1O[C@@H](c2ccccc2)[C@@H](c2ccccc2)N2[C@@H](c3ccc(OCCO)cc3)[C@]3(C(=O)Nc4ccccc43)[C@@H](C(=O)NC[C@H](O)c3ccccc3)[C@H]12,-0.0164,0.0007,-0.019,-0.0455,1.27,1.24,1.26,-2.2 (inactive),0.322,-0.145
O=C1C2C=CC(C(O)c3ccc(F)cc3)N(Nc3ccccc3F)C2C(=O)N1c1ccccc1 (stereo not given),0.185,-0.333,0.124,0.439,1.16,1.99,1.23,-1.43 (inactive),0.886,0.21
CCCCC=C[C@@H](NC(=O)Oc1cccc(C(F)(F)F)c1)c1ccccc1,1.56,0.974,0.84,1.03,1.55,1.47,1.11,-3.84 (inactive),2.02,2.27
CC(C)C[C@@H]1NC(=O)[C@H]2C[C@@H](C(=O)NCCCCCCN(C)C)[C@@H](c3ccc(O)cc3)N2C1=O,-0.0795,1.44,-0.0366,1.16,0.285,0.717,1.48,3.69 (inactive),0.0151,0.0274
C=CCN1C(=O)[C@]2(O[C@H](CCO)[C@@H]([Si](C)(C)c3ccc(OC)cc3)[C@@H]2C)c2cc(N3CCCCC3=O)ccc21,-0.5,0.897,-0.0291,0.428,1.15,1.42,1.24,-3.81 (inactive),0.645,-0.13
COc1cc2c(cc1OC)CN(C(=O)[C@@H]1[C@H]3C(=O)O[C@H](c4ccccc4)[C@H](c4ccccc4)N3[C@H](c3ccc(O)cc3)[C@@]13C(=O)Nc1ccc(C#CC4(O)CCCCCC4)cc13)CC2,-1.38,0.75,-0.0197,0.763,1.18,1.73,1.35,0.651 (inactive),0.0629,-0.274
C[N+](C)(C)CCCC[C@@H]1NC(=O)[C@@H]2C[C@H](C(=O)NCCCCCN)[C@H](c3cccc(OCCO)c3)N2C1=O,0.6,1.6,-0.0253,0.506,1.14,2.15,1.08,-0.992 (inactive),0.877,0.161
COc1ccc(C(=O)Nc2ccc(CN3C(=O)[C@@]4(O[C@@H](CCO)[C@H]([Si](C)(C)c5ccc(OC)cc5)[C@H]4C)c4ccccc43)cc2)cc1,-0.0338,0.623,-0.113,0.187,0.912,1.22,1.1,-3.12 (inactive),0.25,-0.0645
CN1C(=O)C2C=CC(C(O)C3CCCCC3)N(Nc3ccc([N+](=O)[O-])cc3[N+](=O)[O-])C2C1=O (stereo not given),0.0318,0.548,0.0331,0.752,1.6,1.59,1.32,0.358 (inactive),1.51,0.236
C=CCNC(=O)[C@H]1[C@@H]2C(=O)O[C@@H](c3ccccc3)[C@@H](c3ccccc3)N2[C@@H](c2ccccc2OCCO)[C@]12C(=O)Nc1ccc(C#CC3=CCCCC3)cc12,-0.382,0.952,-0.0534,0.88,1.04,0.666,1.09,-2.87 (inactive),0.185,0.0695
COc1ccc(C(O)C2C=CC3C(=O)N(C)C(=O)C3N2N2CCCCC2)c2ccccc12 (stereo not given),-0.226,0.0595,0.192,0.988,1.65,1.27,1.07,-0.292 (inactive),0.858,0.176
CCCCCN1CC=CC23O[C@@H]4/C=C\CCCOC(=O)C4[C@H]2C(=O)N(CCCO)[C@@H]3C1=O (stereo not given in full),-0.181,1.14,-0.156,0.116,-0.573,0.753,1.47,-0.16 (inactive),-0.533,-0.11
[N-]=[N+]=NCc1ccccc1[C@@H]1OC(c2ccc(OCCCO)cc2)=N[C@]1(CCS(=O)(=O)c1ccccc1)C(=O)NCc1ccccc1,0.985,1.05,0.289,0.76,1.5,1.74,1.32,-2.83 (inactive),1.89,0.683
CN1C(=O)C2C=CC(C(O)Cc3ccccc3)N(Nc3ccccc3)C2C1=O (stereo not given),0.0217,-0.576,-0.116,0.294,1.21,1.38,1.13,0.84 (inactive),0.0791,-0.236
COCCCN1C(=O)[C@@]2(c3ccc([N+](=O)[O-])cc3)CC(=O)N(C3CCCCC3)[C@@H]2c2ccc(CO)cc21,-0.246,0.178,-0.153,-0.118,-0.537,-0.214,0.467,1.07 (inactive),-0.036,-0.134
[N-]=[N+]=NCc1ccccc1[C@@H]1OC(c2ccc(OCCCO)cc2)=N[C@]1(CCS(=O)(=O)c1ccccc1)C(=O)NCCN1CCOCC1,0.21,0.631,0.269,0.918,1.65,1.99,1.31,1.97 (inactive),1.87,0.156
COCCOC(=O)N1C(=O)[C@@]2(c3cc(C#CCCO)ccc31)[C@H](C(=O)N1CCc3cc(OC)c(OC)cc3C1)[C@H]1C(=O)O[C@H](c3ccccc3)[C@H](c3ccccc3)N1[C@@H]2c1ccc(O)cc1,-0.239,0.761,0.0106,0.393,1.15,1.46,1.32,0.897 (inactive),0.239,-0.0645
COc1cc2c(cc1OC)CN(C(=O)[C@H]1[C@@H]3C(=O)O[C@@H](c4ccccc4)[C@@H](c4ccccc4)N3[C@@H](c3ccc(O)cc3)[C@]13C(=O)Nc1ccc(C#CC4=CCCCC4)cc13)CC2,-0.0904,1.36,0.088,1.24,1.24,1.33,1.21,-0.139 (inactive),0.827,0.421
COC(=O)[C@@]1(Cc2ccc(OC)cc2)[C@H]2c3cc(C(=O)N(C)C)n(Cc4cccc5ccccc45)c3C[C@H]2CN1C(=O)c1ccccc1,-0.193,1.16,0.118,1.15,1.27,1.79,1.36,0.189 (inactive),1.33,0.534
Cc1ccc(C(C)CC(O)C2C=CC3C(=O)N(C)C(=O)C3N2NC(=O)OC(C)(C)C)o1 (stereo not given),-0.112,0.6,0.239,0.687,0.868,1.67,0.883,0.385 (inactive),0.889,-0.27
O=C1OCC=C[C@H]2OC34C=CCN(c5ccc6ccccc6c5)C(=O)[C@H]3N(CCCCCCO)C(=O)[C@@H]4[C@@H]12 (stereo not given in full),0.787,1.94,-0.133,-0.566,-1.15,0.781,1.57,0.78 (inactive),-0.302,-0.226
C=CCC(OC(C)=O)[C@@H]1[C@@H](N(Cc2ccc(-c3cccc(C(F)(F)F)c3)o2)C(=O)c2ccc(-c3ccccc3)cc2)c2cc(OCCCO)ccc2N1C(=O)c1ccc(-c2ccccc2)cc1 (stereo not given in full),0.0961,-0.233,-0.0242,0.232,0.242,0.0249,-0.825,-0.245 (inactive),0.13,-0.0994
CCCCc1cn(C[C@H](Cc2ccccc2)NC(=O)N[C@H](CO)CCc2oc(C(C)=O)c(C(=O)OC)c2C(=O)OC)nn1,-0.422,0.651,-0.166,0.864,1.56,0.979,1.32,0.833 (inactive),0.839,-0.0994
O=C(C1N=C(c2ccc(OCCCO)cc2)N(c2ccccc2)O1)N1CCOCC1 (stereo not given),-0.428,0.267,0.0646,1.28,1.45,1.27,0.336,2.27 (inactive),0.974,-0.113
C=CCNC(=O)[C@@H]1[C@H]2C(=O)O[C@H](c3ccccc3)[C@H](c3ccccc3)N2[C@H](c2ccc(OCCO)cc2)[C@@]12C(=O)Nc1ccc(C#Cc3ccc(OC)cc3)cc12,-0.175,1.14,0.0969,0.73,1.41,1.24,1.18,0.994 (inactive),0.4,0.283
CC1CC/C=C\[C@H]2OC34C=CCN(Cn5nnc6ccccc65)C(=O)[C@H]3N(C(CO)C(C)C)C(=O)[C@@H]4C2C(=O)O1 (stereo not given in full),0.0351,-0.804,-0.175,-0.266,0.145,1.22,1.42,0.298 (inactive),-0.314,0.0505
